MITF primary: inhibitors of human MITF; O75030; AlphaScreen MITF homodimerization, bead proximity signal; inhibition, % at 2.6 µM; 0.91% of 650,000 active; in the data active means inhibition above about 50%
GPR151 activ: activates the human receptor GPR151 | Q8TDV0 | PathHunter beta-arrestin GPR151 cells, luminescence | activation, % at 11.2 µM | 1% of 650,000 active | AID 1508602; in the data active means activation above about 4.9%
Target sequence (Q8TDV0 whole entry, looked up): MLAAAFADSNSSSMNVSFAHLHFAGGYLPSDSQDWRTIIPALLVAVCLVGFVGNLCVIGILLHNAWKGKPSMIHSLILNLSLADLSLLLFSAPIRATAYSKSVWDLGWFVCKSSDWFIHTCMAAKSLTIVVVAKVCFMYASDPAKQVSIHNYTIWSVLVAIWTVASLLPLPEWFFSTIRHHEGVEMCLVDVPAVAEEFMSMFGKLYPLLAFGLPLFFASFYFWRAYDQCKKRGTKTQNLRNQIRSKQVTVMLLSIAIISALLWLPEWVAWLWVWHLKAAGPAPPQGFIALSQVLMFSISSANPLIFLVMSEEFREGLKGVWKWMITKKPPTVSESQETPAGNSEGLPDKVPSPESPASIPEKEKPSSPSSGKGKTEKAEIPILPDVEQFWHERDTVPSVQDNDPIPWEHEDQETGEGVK
TEAD-YAP block: TEAD-YAP interaction inhibition; AID 1259422; HEK-TIYL cells, TEAD-Gal4/YAP UAS-luciferase luminescence; 1.4% of 640,000 active; inhibition, % at 9.12 µM; in the data active means inhibition above about 32%
FBW7 activator: activators of human E3 ligase FBW7; Q969H0; AlphaScreen FBW7–phospho-cyclin E peptide binding, activator screen; normalized activity (activation), % at 26.1 µM; 0.13% of 650,000 active; AID 1259310; in the data active means normalized activity above about 1.9%;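 further: purified mutant Fbw7 with reduced substrate affinity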
Numbers stand for hits; – = inactive. A selection: hits, their analogues and other compounds. The true share with any hit is near 3.5%.

SMILES | MITF primary | GPR151 activ | TEAD-YAP block | FBW7 activator
O=C(O[C@@H]1Cc2c(O)cc(O)cc2O[C@@H]1c1cc(=O)c(O)c2c(O)c(O)cc([C@H]3Oc4cc(O)cc(O)c4C[C@H]3O)c2c1)c1cc(O)c(O)c(O)c1 | 106 | – | – | –
Cc1cc(Nc2ccc(F)cc2F)n2nc(C)nc2n1 | – | – | – | –
O=C(c1ccc(Nc2nccc(-c3cncc(N4CCOCC4)c3)n2)cc1)N1CCOCC1 | – | – | 51 | –
O=c1[nH]c(N/N=C/c2ccccc2O)nc2ccccc12 | 78 | – | 72 | –
CC(C)n1cnc2c(Nc3ccccc3)nc(-c3ccc(C(=O)NC4CC4)cc3)nc21 | – | – | 32 | –
CN(C)c1ccc(/C=C/c2cc[n+](C)cc2)cc1 | – | – | 44 | –
OCc1ccc(-c2nccnc2NCCCN2CCOCC2)cc1 | – | – | – | –
Cc1ccc(-n2nnc3c(=O)n(CC(=O)N4CCN(c5ccccc5)CC4)cnc32)cc1Cl | – | – | – | –
CC(=O)N(/C=C1\Sc2ccccc2C1=O)c1ccc(C)c(C)c1 | – | – | 86 | –
c1ccc(CNc2ccc3ncc(-c4ccc5c(c4)OCO5)n3n2)nc1 | – | – | 58 | –
CC(C)C[C@H]1NC(=O)[C@@H]2C[C@H](NCc3cn(C)nc3-c3ccccc3)CN2C1=O | – | – | – | 2.5
CCCNc1cc(C)nc(Nc2cccnc2)n1 | – | – | – | –
COc1ccc(/C=C2\NC(=S)N(C)C2=O)cc1Br | – | – | – | –
COc1cc(/C=C2/C=C(c3ccc(C)cc3)OC2=O)ccc1O | – | – | 65 | –
COc1ccc(C(=O)N2CCN(C)CC2)cc1[N+](=O)[O-] | – | – | – | –
COCC(C)n1c(C)cc(C(=O)COC(=O)c2n[nH]c3ccccc23)c1C (stereo unspecified) | – | – | 88 | –
O=C1C(NC2CCCC2)=C(N2CCCCC2)C(=O)c2ccccc21 | – | – | 86 | –
Cc1ccc2[nH]c3nc(N/N=C/c4ccc(O)c(O)c4)nnc3c2c1 | 87.0 | – | – | –
COc1ccc(-n2c(=O)[nH]c3nc(-c4cnn(C)c4)cnc32)c(C)c1 | – | – | – | –
O=C(CC(NCc1ccccc1)C(=O)O)Nc1cccc(Cl)c1Cl (stereo unspecified) | – | – | – | –
COc1ccc(NC(=O)c2ccc(NC(=O)c3ccco3)cc2)cc1 | – | – | – | –
CN1CCCN(C(=O)C2CC23CCN(Cc2cnc(-c4ccccc4)s2)CC3)CC1 (stereo unspecified) | – | – | – | –
Cc1ccc(Nc2nc3c(c(=O)n(C)c(=O)n3C)n2CCO)cc1 | – | – | – | –
Cc1cccc(-n2ncc3c(Nc4cccc(C)c4C)ncnc32)c1 | – | – | 42 | –
O=C(Cc1ccccc1)N(c1ccc(Br)cc1)C1C=CS(=O)(=O)C1 (stereo unspecified) | – | – | – | –
SMILES | MITF primary | GPR151 activ | TEAD-YAP block | FBW7 activator
CC(C)S(=O)(=O)C1=NSC2=NC(=O)/C(=C\c3ccc(Br)o3)C(=N)N21 | 84 | – | – | –
CC(=O)C12c3ccccc3C(c3ccccc31)C1C(=O)N(c3ccccc3)C(=O)C12 (stereo unspecified) | – | – | – | –
COc1ccc2c(c1)C(=NO)c1cc(OC)ccc1-2 | – | – | – | –
CCOC(=O)CC(N)c1ccc(OC)c2ccccc12 (stereo unspecified) | – | – | – | –
CCn1c(SCC(=O)Nc2nccs2)nnc1-c1ccccc1O | – | – | – | –
COc1ccc2ccccc2c1/C=C1/SC(=Nc2ccccc2)NC1=O | – | – | 44 | –
O=C(O)CCCN1C(=O)CSC1=S | – | – | 57.3 | –
CCCOc1ccc(NC(=O)C(=O)NC)cc1 | – | – | – | –
CCC(C)c1ccccc1OCCNCCOC (stereo unspecified) | – | – | – | –
c1ccc(CCSc2nnnn2-c2ccccc2)cc1 | – | – | – | –
Cc1cc2c(cc1C)-c1nc3ccccc3cc1C2 | – | – | 54 | –
COc1ccc(OC(=O)c2cccc(Br)c2)cc1 | – | – | – | –
CCNC(=O)N1CCc2nc(-c3ccccc3)nc(N3CCC(C(=O)OCC)CC3)c2C1 | – | – | – | –
CCOc1cc(-c2nc3cnccn3c2NCCOC)ccc1O | – | – | – | 6.3
COc1ccccc1C(=O)Nc1ccc2c(c1)C(=O)Nc1cc(Cl)ccc1O2 | – | – | – | –
COC(=O)CCNc1nc(-c2ccc(Br)cc2)nc2ccccc12 | – | – | – | –
c1ccc(-c2cnc3ccc(NCc4ccc5c(c4)OCO5)nn23)cc1 | – | – | – | –
O=S(=O)(Nc1cc(Cl)c(O)c(NS(=O)(=O)c2ccccc2)c1)c1ccccc1 | – | – | – | –
OCCCNc1nccn2c(-c3ccc(OC(F)(F)F)cc3)cnc12 | – | – | – | –
O=C(CN1CCN(CC(=O)Nc2ccc(Cl)c(C(F)(F)F)c2)CC1)Nc1ccc(F)cc1 | – | – | – | –
Cn1c(=O)c2c(nc(SCc3ccccn3)n2C)n(C)c1=O | – | – | – | –
Nc1cccc2c1C(=O)N(C(=O)c1ccc(C(F)(F)F)cc1)C2=O | – | – | – | –
CCN(CC)CCn1c2ccccc2n2cc(-c3ccc(Cl)cc3)nc12 | – | – | – | 4.3
Cc1cccc(NC(=O)C(=O)NCCO)c1C | – | – | – | –
O=c1c2ccccc2ncn1CCOCCOc1cccc2ccccc12 | – | – | – | –
SMILES | MITF primary | GPR151 activ | TEAD-YAP block | FBW7 activator
CCN1/C(=C/C=C/c2sc3c(C)cccc3[n+]2CC)Sc2c(C)cccc21 | – | – | 44 | –
O=C(Cc1nc2scc(-c3ccccc3)c2c(=O)[nH]1)N1CCCC1 | – | – | – | –
COc1cccc(C2=CC(c3cc(Br)ccc3F)n3nnnc3N2)c1 (stereo unspecified) | – | – | 46.1 | –
CCOc1ccc(-n2c(SCc3nc4ccccc4[nH]3)nc3c(sc(=S)n3-c3cccc(OC)c3)c2=O)cc1 | – | – | – | –
COc1ccc(C2(O)CN(c3ccc(Cl)cc3)C3=[N+]2CCCC3)cc1OC (stereo unspecified) | – | – | – | –
O=C1NC(=O)N(Cc2ccco2)C(=O)/C1=C\c1ccc2c(c1)OCO2 | 72 | – | – | –
CCCSc1nnc(Sc2nnnn2-c2ccccc2)s1 | – | – | 56.3 | –
Cn1c(=O)cc(OCCCC(=O)Nc2ccc(Cl)cn2)c2ccccc21 | – | – | 43 | –
c1csc(CCNc2ncnc3sc4c(c23)CCC4)c1 | – | – | 37 | –
CCOC(=O)C1=C(C)NC2=C(C(=O)C(C(=O)OCC)C(c3cccc(OC)c3)C2)C1c1cccc(Br)c1 (stereo unspecified) | – | – | – | –
C[C@@H](N)c1ccc(C(=O)Nc2ccncc2)cc1 | – | – | 50 | –
Cc1ccc(C2CC(=O)Nc3ccc4ccccc4c32)cc1 (stereo unspecified) | – | – | – | –
CCCC[n+]1ccccc1/C=C1\Sc2ccccc2N1CC | – | – | 89 | –

Screens (PubChem)
